Results reported in PubChem BioAssay AID743449 (Broad Institute, 2014).
Hit rate of the full screen: of about 9,900 compounds, about 90 (0.9%) were called active. Another 2% or so got no clear call; they are omitted.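 Rule for the calls: active = mean normalized replicate activity at least 50 and at least half of replicates each reaching 50; inconclusive = only one of the two criteria met; inactive = neither criterion met.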 This excerpt belongs to a sample that is enriched for actives.

Assay: YAP1 pathway inhibitors via CTGF transcript, primary screen, DLD1 colon cancer cells, RT-qPCR, single point (AID 743449);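 note: 0% = neutral control wells and 100% = dasatinib control wells; higher means stronger suppression of CTGF expression like dasatinib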
Conditions: DLD1 CTGF mRNA qPCR, 24 h; at 12.5 µM; stronger effect = higher value

inhibition, active:
O=C(Nc1ccc(C(F)(F)F)cc1)Nc1ccc2c(c1)[C@H]1C[C@H](CC(=O)N3CCc4ccccc4C3)O[C@@H](CO)[C@H]1O2 57.2%, O=C(c1cccc(F)c1)N1CCCCN2[C@@H](CO)[C@H](c3ccc(C#CC4(O)CCCC4)cc3)[C@@H]2C1 68.7%, Cc1ccc(S(=O)(=O)Nc2ccc3c(c2)C(=O)N([C@H](C)CO)C[C@@H](C)[C@H](CN(C)S(=O)(=O)c2cccs2)OCCCC[C@@H](C)O3)cc1 57.5%, COc1ccccc1NC(=O)N1CCCCN2[C@@H](CO)[C@H](c3ccc(-c4cccc(C#N)c4)cc3)[C@@H]2C1 75%, Cc1ccc(S(=O)(=O)N[C@H]2C=C[C@H](CC(=O)NCc3ccc(Cl)c(Cl)c3)O[C@H]2CO)cc1 52.5%, CC(C)(C)[S@@](=O)N1Cc2cc(C(=O)NCCc3ccncc3)nc(-c3cccc(-c4cccc(C#N)c4)c3)c2[C@H]1CCO 67.3%

inhibition, inactive:
C[C@H](CO)N1C[C@H](C)[C@H](CN(C)C(=O)c2cc(-c3ccccc3)on2)OCc2cnnn2CCCC1=O 29.3%, CCNC(=O)c1cc2c(c(-c3cccc(-c4ccccc4F)c3)n1)[C@H](CCO)N(C(=O)CC1CC1)C2 -97.9%, CCCC(=O)N1CC2(C1)CN(CC1CC1)[C@@H](CO)c1[nH]c3cc(OC)ccc3c12 -16.5%, Cc1cccc(-c2ccc([C@@H]3[C@@H](CO)N4CCCCN(S(=O)(=O)c5ccccc5F)C[C@H]34)cc2)c1 15.5%, C[C@H](CO)N1C[C@H](C)[C@@H](CN(C)C(=O)Nc2ccccc2)OCCCC[C@H](C)Oc2ccc(NC(=O)Nc3ccccc3)cc2C1=O 20%, C[C@@H]1CN([C@H](C)CO)C(=O)c2ccccc2-c2ccccc2CO[C@@H]1CN(C)C(=O)Nc1ccc(-c2ccccc2)cc1 39.6%, O=C(c1cccc(F)c1)N1CCCCN2[C@H](CO)[C@@H](c3ccc(C#CC4(O)CCCC4)cc3)[C@@H]2C1 -4.53%, COc1ccc(-c2ccc([C@H]3[C@H](CO)N4C(=O)CN(Cc5ccccc5)C[C@@H]34)cc2)cc1 -9.55%, O=C(Nc1ccccc1F)N1C[C@@H]2[C@H](c3ccccc31)[C@@H](CO)N2C(=O)Cc1cccnc1 7.57%, CCCNC(=O)N1[C@H](C#N)[C@H](c2ccc(C#Cc3cccc(F)c3)cc2)[C@H]1CO 12.2%, CO[C@@H]1CN(C)C(=O)c2cc(NC(=O)Nc3ccccc3F)ccc2OC[C@H](C)N(CCC(F)(F)F)C[C@H]1C 21%, C[C@@H]1CN([C@H](C)CO)C(=O)c2ccccc2-c2ccccc2CO[C@@H]1CN(C)Cc1cccnc1 -8.82%, N#C[C@H]1[C@@H](c2ccccc2)[C@H](CO)N1C(=O)c1cc(Cl)cc(Cl)c1 26.8%, CO[C@@H]1CN(C)C(=O)c2ccc(NS(=O)(=O)c3ccc(C)cc3)cc2OC[C@H](C)N(C)C[C@@H]1C -16.4%, COCC(=O)N1CC[C@@H]2[C@@H](CO)Nc3ccc(C#Cc4ccc(F)cc4)cc3[C@@H]21 12.9%, C[C@H]1CN([C@@H](C)CO)C(=O)CCCn2nncc2CO[C@H]1CN(C)C(=O)Nc1ccc2c(c1)OCCO2 -11.1%, C[C@@H]1CN([C@H](C)CO)C(=O)Cc2cc(NC(=O)C3CCCCC3)ccc2O[C@H]1CN(C)Cc1ccc(Cl)c(Cl)c1 -7.16%, C[C@H]1CN([C@@H](C)CO)C(=O)c2cc(NS(=O)(=O)c3cn(C)cn3)ccc2O[C@H]1CN(C)S(=O)(=O)c1ccc(F)cc1 -21.9%, COc1ccccc1-c1cccc(-c2nc(C(=O)NCc3ccncc3)cc3c2[C@H](CCO)N([S@@](=O)C(C)(C)C)C3)c1 19.4%, C[C@H]1CN([C@@H](C)CO)C(=O)c2ccccc2-c2ccccc2CO[C@@H]1CN(C)S(=O)(=O)c1cn(C)cn1 -12.7%, COc1ccccc1NC(=O)N1CCCCN2[C@H](CO)[C@@H](c3ccc(-c4cccc(C#N)c4)cc3)[C@H]2C1 -21.9%, COc1ccc(NC(=O)N2CCCCN3[C@H](C2)[C@@H](c2ccc(-c4ccccc4F)cc2)[C@@H]3CO)cc1 -27.6%, COc1ccccc1NC(=O)N[C@H]1CC[C@H](CCNS(=O)(=O)c2ccc(Cl)cc2)O[C@@H]1CO 8.99%, CNC[C@@H]1Oc2c(NC(=O)Nc3cccc4ccccc34)cccc2C(=O)N([C@@H](C)CO)C[C@H]1C 17%, CCc1nc(N2[C@H](CO)[C@H](c3ccccc3-c3ccc(F)cc3)[C@@H]2C#N)sc1C -17.7%, C[C@@H]1CN([C@@H](C)CO)C(=O)CCCn2nncc2CO[C@H]1CN(C)C(=O)c1cc(-c2ccccc2)on1 -32.7%, CO[C@@H]1CN(C)C(=O)c2cc(NS(=O)(=O)c3cccc(Cl)c3)ccc2OC[C@H](C)NC[C@@H]1C 4.93%, COc1ccc2c3c(n(C)c2c1)[C@H](CO)N(Cc1ccncc1)CC31CN(C(=O)Nc2cccc(F)c2)C1 46.1%, CN1CCN(C(=O)C[C@H]2CC[C@H]3[C@@H](COc4ccc(NC(=O)C5CCOCC5)cc4C(=O)N3C)O2)CC1 -56%, COc1ccc(C(=O)N2C[C@@H]3[C@H](c4ccccc42)[C@H](CO)N3C(=O)NC(C)C)cc1 -12.1%, COc1ccc(NC(=O)N[C@H]2CC[C@H](CCNC(=O)CN3CCOCC3)O[C@H]2CO)cc1 -23.1%, O=C(C[C@@H]1CC[C@H]2[C@@H](COC[C@H](O)CN2C(=O)Nc2ccc(Cl)cc2)O1)NCC1CCCCC1 4.31%, C[C@@H]1CCCCO[C@H](CN(C)C(=O)Nc2ccccc2)[C@H](C)CN([C@@H](C)CO)C(=O)c2cc(NC(=O)Nc3ccccc3)ccc2O1 0.777%, CO[C@H](CN(C)Cc1ccc2c(c1)OCO2)[C@@H](C)CN(C(=O)Nc1ccc(F)cc1)[C@H](C)CO -17.7%
